# Molecular target: T1, ETS1 (UniProt P14921)
# T1 sequence: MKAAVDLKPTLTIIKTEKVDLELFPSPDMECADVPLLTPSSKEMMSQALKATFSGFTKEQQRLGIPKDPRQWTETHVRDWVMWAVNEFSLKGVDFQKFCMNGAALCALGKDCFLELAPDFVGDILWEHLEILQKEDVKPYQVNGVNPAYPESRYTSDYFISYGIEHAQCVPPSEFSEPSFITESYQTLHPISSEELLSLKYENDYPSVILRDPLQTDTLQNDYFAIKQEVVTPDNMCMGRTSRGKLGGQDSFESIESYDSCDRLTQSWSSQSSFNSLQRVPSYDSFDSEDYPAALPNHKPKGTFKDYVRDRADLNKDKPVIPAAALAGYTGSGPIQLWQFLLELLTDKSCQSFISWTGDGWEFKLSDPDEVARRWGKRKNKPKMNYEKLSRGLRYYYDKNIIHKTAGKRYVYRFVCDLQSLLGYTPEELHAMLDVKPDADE
# Test: ETS1 binding intensity (PBM fluorescence), ETS1 alone (arbitrary fluorescence units); higher = stronger binding
# Details: ETS1 concentration 1 nM; RUNX1 concentration 0 nM
row,Sequence,ETS1 binding intensity
1,GCCTGCAGCTTCTTCCTGTGGCTTCTGCATCTCAGG,4420
2,GACCGAGAGGAAGCAGCAAGGATCCTGCGGTTCCAG,505
3,CCAAGCACTTCCTGCTGTTAGCTTTGTGGGCTGAGT,826
4,CAACAACCGGAAGTGGGGCGGGCCGCAGTACCCGCC,14900
5,AGACGGTAGGCCAGGAAACCGCAGGCCCCTGCCGGG,925
6,ACACTGGCCGGAAGGGGCGGGACCGCGAGTTAAGAG,1280
7,ACGTTTCGGGGTTTCCGGGCCAGCGGTTTCGGGCGC,702
8,TGCTCAAATGCAGGATGTGGTCTGAGAGTTTCTCCT,1910
9,TAAGGATGTGTGGCTTCCAGATCAAAAACCGCAAAA,516
10,CAGATTCAAGGAAGTGGTGGTGGTTTGGTGTCGTTG,738
11,TGCCGGGCCCCGGATGTCACCGCAGCCGCCATCTTA,2460
12,ACATTCTTCCGGTTGGACCTCCGCGGTCAGCGCTGT,871
13,ATCTTGGCCCATATCCTGTGGTGTTCTGCTAGAGGT,768
14,TACCAACAGGAATCTTTGGGGTCTAAACCGCAAACA,481
15,TAAAACACCAGGAAACTCTGTGGTGAGTGGGAGGTG,787
16,GAGCCCAACCGGCATCCGTCGCGGTTGGACGTGGGC,343
17,CTCGTGCGTCACTTCCGCCCCGCAGACCCGCCCACT,2410
18,TGGAAGGCCGGAAAAGGTTTACCACCACACTCCGGT,1850
19,CCCAGGCTTCCGGGTTGAATATGTGGGCTGAGGCGA,455
